Screens from PubChem BioAssay.
BAZ2B inh – qHTS Assay for Inhibitors of BAZ2B; Potency, µM (top dose mostly 114 µM), for the others: top-dose activity change, negative = inhibition, usual class: inhibitors; 360,000 tested, 4.4% active; AlphaScreen BAZ2B-H3K14Ac peptide displacement; AID 504333, 2011; also: % is scaled to controls: 0 for no effect and ±100 for the full control effect; nearly all actives have a fitted effect of over 60% in size
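AlphaScreen displacement of biotin-H3(5-23)K14Ac peptide (50 nM final) from BAZ2B (50 nM final) in PBS pH 7.4, 0.01% Tween-20; complex preformed 30 min RT, then compounds (top 110 uM) 30 min RT, beads 20 min dark.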
HP1b binding inh – HTS for Inhibitors of HP1-beta Chromodomain Interactions with Methylated Histone Tails | Potency, µM (doses to about 114 µM), without a hit: at the highest dose activity change, negative = inhibition, actives largely listed as inhibitors | AlphaScreen HP1-beta / biotin-H3K9me3 peptide binding | Chromobox protein homolog 1 (Homo sapiens), P83916 | 390,000 tested, 0.56% active; also: nearly all actives have a fitted effect of over 70% in size
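HP1-beta protein (50 nM final) preincubated 30 min at room temperature with biotinylated H3(1-18)K9me3 peptide (50 nM) in PBS pH 7.4, 0.01% Tween-20, then compound added for 30 min. AlphaScreen streptavidin donor/nickel chelate acceptor beads (10 ug/mL final), 30 min dark, luminescence read.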
G9a block – qHTS Assay for Inhibitors of Histone Lysine Methyltransferase G9a; Histone-lysine N-methyltransferase EHMT2 (Homo sapiens), Q96KQ7; 350,000 tested, 8.8% active; Potency, µM (doses to about 102 µM), for the others: top-dose activity, negative = inhibition, hits mostly inhibitors; G9a H3K9 monomethylation, AlphaScreen, 2 h; also: % is scaled to controls: 0 for no effect and ±100 for the full control effect; nearly all actives have a fitted effect of over 75% in size
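Enzyme 20 nM + cpd, 15 min RT; add b-H3K9 pep 500 nM / SAM 20 uM; 2 h RT; anti-H3K9me1 Ab 0.5 ug/mL + SA donor / anti-rabbit acceptor beads 20 ug/mL each, 10 min; AlphaScreen read.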
Sfp PPTase inh – qHTS Assay for Inhibitors of Bacillus subtilis Sfp phosphopantetheinyl transferase (PPTase) | 4'-phosphopantetheinyl transferase ffp (Bacillus subtilis), Q9F4F7 | Biochemical Sfp PPTase activity, qHTS | 310,000 tested, 3.5% active | Potency, µM, inactives show largest response in the series, negative = inhibition, most hits filed as inhibitors;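 also: the enzyme is Sfp with the accession as filed and its product quenches rhodamine fluorescence; 0% = enzyme reaction without inhibitor and -100% = no enzyme wells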
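Fluorescence-quenching assay: 15 nM Sfp-PPTase preincubated 15 min at room temperature with compound, then 5 uM rhodamine-CoA and 12.5 uM BHQ-2-labelled YbbR peptide added. Fluorescence (ex 525/em 598 nm) read at start and after 30 min; difference gives rate.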
L3MBTL1 inh – qHTS Assay for the Inhibitors of L3MBTL1; Lethal(3)malignant brain tumor-like protein 1 (Homo sapiens), Q9Y468; AlphaScreen L3MBTL1–H3K9me1 peptide binding; Potency, µM (doses to about 57.1 µM), for inactives: at the top dose activity, negative = inhibition, hits mostly inhibitors; 230,000 tested, 0.66% active; AID 485360, 2010; also: % is scaled to controls: 0 for no effect and ±100 for the full control effect; nearly all actives have a fitted effect of over 60% in size
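Read-out is AlphaScreen signal from streptavidin donor and nickel chelate acceptor beads (10 ug/mL final each) bridging L3MBTL1 (50 nM) and biotinylated K9-monomethylated H3(1-15) peptide (75 nM), after 30 min compound exposure at room temperature.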
JMJD2A Tudor – qHTS Assay for Inhibitors of JMJD2A-Tudor Domain. 390,000 tested, 4.4% active. AlphaScreen JMJD2A-Tudor / H3K4me3 peptide binding. Potency, µM (top dose mostly 114 µM), inactives show top-dose activity change, negative = inhibition, most hits filed as inhibitors. Lysine-specific demethylase 4A (Homo sapiens), O75164; also: % is scaled to controls: 0 for no effect and ±100 for the full control effect; nearly all actives have a fitted effect of over 50% in size
Numbers without * were called inactive; u = inconclusive; x = not tested or not shown; [ ] = another dose, or the depositor's remark. Compounds with a hit are over-represented: about 12% of the library has one in this group of screens. Calls follow the shape of the dose curve; as a rule, active = well fitted curve in the direction sought with a large enough effect; inconclusive = small, poorly fitted or top-dose-only effect, or another doubt; inactive = no such curve, though single readings can be large; an effect the other way counts as inactive or inconclusive. Potency is read from the fitted curve at half-maximal effect.

SMILES	BAZ2B inh	HP1b binding inh	G9a block	Sfp PPTase inh	L3MBTL1 inh	JMJD2A Tudor
Cc1cccc(NC(=S)Nc2ccc(N3CCOCC3)cc2)c1C	-30%	3%	40µM*	-19%	-2%	4%[57.1 µM]
COc1ccccc1C(CC(=O)Nc1nccs1)c1ccco1 (stereo not drawn)	-37%	10%	-20%[59 µM]	-9%	-3%	u
CCN1/C(=C/c2ccc3cc(C)ccc3[n+]2CC)Sc2cc(C)c(C)cc21	45µM*	u	14µM*	25µM*	u	u
COc1cc2nc(=S)n3[nH]c(CCn4c(C)nc5ccccc54)nc3c2cc1OC	-6%	64%	u	u	x	u
Cc1cncn1CCc1nc2c3ccccc3nc(SCC(=O)Nc3ccc(F)cc3)n2n1	-28%	18%	2%[59 µM]	x	x	-19%
O=C(COC(=O)c1cc(=O)[nH]c2ccccc12)NCc1ccccc1Cl	x	36%	x	x	-1%	-8%
COc1ccc(N2CCN(C3CCCCC3NS(=O)(=O)c3ccc(Cl)cc3)CC2)cc1 (stereo not drawn)	10µM*	7%	x	8%	x	u
COc1ccc(C2=N[C@@H](C(C)C)CO2)cc1	x	x	2%[135 µM]	12%	x	x
CCSC1=C(C#N)C(c2ccccc2C)CC(=O)N1 (stereo not drawn)	1%	42%	u	18%	x	-5%
COC(=O)c1ccc2c(c1)SC1=C(CCCC1=O)N2	40µM*	-28%	u	-4%	-4%[11.4 µM]	-36%
CCc1cccc(CC)c1NC(=O)CN1CCc2cc(OC)c(OC)cc2C1	50µM*	x	71µM*	-15%	x	x
CN(C)/N=C/C=C1\CC/C(=C\c2ccc(Br)cc2)C1=O	u	-8%	50µM*	-8%	x	-30%
COc1cc(NC(=O)C(OC(=O)CNC(=O)c2ccccc2)c2ccccc2)c(OC)cc1Cl (stereo not drawn)	x	x	x	x	x	-27%
CCOc1ccc(NC(=O)CCN2C(=O)c3cccc([N+](=O)[O-])c3C2=O)cc1	-35%	16%	x	1%	-2%	-12%
Clc1ccc(-c2ccc(-c3nn4c(-c5ccco5)nnc4s3)o2)cc1	x	-2%	x	x	x	u
COc1ccc(CC(=O)NNC(=S)NC(=O)c2cccnc2)cc1	11%	15%	x	u	4%	20µM*
O=c1[nH]c(-c2ccccn2)nc2ccccc12	45µM*	40%	19%	79µM*	u	56µM*
CC(=O)C[C@H](O)CC(=O)[C@H]1OC(=O)[C@@H](C)CCCCc2ccccc21	x	72%	x	x	-1%	-4%
COc1ccc(N2C(=O)NC(=O)C2=O)cc1	-2%	-14%	u	5%	x	-18%
CN1COc2ccc3ccccc3c2C1	u	43%	2.2µM*	11%	x	-10%
CC1COc2ccccc2N1C(=O)c1ccc(Cl)nc1 (stereo not drawn)	u	19%	-29%	-5%	0%	-18%
CCc1ccc(-n2nc(CO)c(C(=O)NCc3cccnc3)n2)cc1	-2%	56%	-3%[59 µM]	x	x	-2%
Cc1nnc(SCc2ccc([N+](=O)[O-])cc2)o1	u	-24%	-8%	-1%	3%	13µM*
